Experimental findings from PubChem BioAssay (Tox21) are described below.

Values without a mark were called inactive. Records with an inconclusive call do not appear. The source made the active and inactive calls. Unless noted, the call rests on the fitted dose curve; in most records, active means well fitted curve in the direction sought with a large enough effect in the repeat runs; inconclusive means weak or mixed curves; inactive means no such curve, though single readings can be large; an effect the other way counts as inactive or inconclusive.

The nature of test [1]: qHTS assay to identify small molecule agonists of the androgen receptor (AR) signaling pathway in the presence of an antagonist - cell viability counter screen (AID 1259379). Further: nearly all actives have a fitted effect of over 25% in size. Further: potency means the concentration at half of the fitted maximal effect.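 On activity change, negative = cytotoxicity: MDA-kb2 human breast cancer cells carrying an MMTV luciferase reporter; series mostly up to about 92 µM; on the % scale 0 is the no-effect control and ±100 the full control effect.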 An outline of the steps:
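Cytotoxicity counter-screen run in the same wells as the nilutamide-challenged (3.0 µM final) AR agonist assay in MDA-kb2 cells. Compounds tested at 15 concentrations for 16 h, 37 °C without CO2; CellTiter-Fluor fluorescence read.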
A general note: qHTS replaces the single test concentration by a dilution series.

Test [2] is described as follows: qHTS assay to identify small molecule agonists of the estrogen receptor beta (ER-beta) signaling pathway - cell viability counter screen (AID 1259380). Further: nearly all actives have a fitted effect of over 30% in size. Further: potency means the concentration at half of the fitted maximal effect. On activity change, negative = cytotoxicity: on the % scale 0 is the no-effect control and ±100 the full control effect. Put shortly:
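Cell viability counter screen: CellTiter-Glo luminescence (30 min, room temperature) measured in the same wells as the beta-lactamase readout, after 16 hr compound exposure at 37C of ER-beta-bla HEK293T cells in 2% charcoal-stripped FBS medium.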

A short description of test [3]: qHTS assay to identify small molecule antagonists of the estrogen receptor beta (ER-beta) signaling pathway - cell viability counter screen (AID 1259382). Further: nearly all actives have a fitted effect of over 55% in size. Further: potency means the concentration at half of the fitted maximal effect.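 On activity change, negative = cytotoxicity: HEK293T cells carrying ER-beta-UAS-bla reporter stimulated with estradiol; series mostly up to about 92 µM; on the % scale 0 is the no-effect control and ±100 the full control effect.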 Put shortly: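 Cytotoxicity was measured in the same wells by CellTiter-Glo luminescence after 30 min at room temperature. Cells were ER-beta-bla HEK293T in charcoal-stripped serum, given compound together with 1 nM E2 and incubated 16 h at 37C.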

Test [4] addresses Estrogen receptor (Homo sapiens) (UniProt P03372). The experiment in a line: qHTS assay to identify small molecule agonists of the estrogen receptor alpha (ER-alpha) signaling pathway in the presence of an antagonist (AID 1259383; calls by dose curve; further: top concentration of the series differs between compounds; on the % scale 0 is the no-effect control and ±100 the full control effect; nearly all actives have a fitted effect of over 15% in size). Put shortly: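 Agonist-mode confirmation run in the presence of 10.0nM (final) ICI-182,780 antagonist. The reporter was ERE-driven luciferase in VM7Luc4E2 cells, grown in charcoal-stripped serum. Cells were exposed to 15-concentration compound series for 22hr, then ONE-Glo luminescence was read.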

A short description of test [5]: qHTS assay to identify small molecule agonists of the estrogen receptor alpha (ER-alpha) signaling pathway in the presence of an antagonist - cell viability counter screen (AID 1259386). Further: nearly all actives have a fitted effect of over 30% in size. Further: potency means the concentration at half of the fitted maximal effect. Put shortly:
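Compounds tested at 15 concentrations for 22 h at 37C alongside 10.0nM (final) ICI-182,780 antagonist, in VM7Luc4E2 cells grown in phenol red-free, charcoal-stripped medium. Viability read by CellTiter-Fluor fluorescence after 1 h reagent incubation.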

A short description of test [6]: qHTS assay to identify small molecule agonists or antagonists of the thyroid stimulating hormone receptor (TSHR) signaling pathway - wild type cell line counter screen (AID 1259384; calls by dose curve; further: on the % scale 0 is the no-effect control and ±100 the full control effect). An outline of the steps: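 Counter screen in untransfected Hek293: compounds (15-point titration, triplicate) plus phosphodiesterase inhibitor Ro20-1724 added after 18 h plating; 30 min RT. Intracellular cAMP via competitive d2/cryptate immunoassay, 1 h incubation.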

The target of test [7] is Thyrotropin receptor (Homo sapiens) (UniProt P16473). The test is described as follows: qHTS assay to identify small molecule antagonists of the thyroid stimulating hormone receptor (TSHR) signaling pathway (AID 1259385; calls by dose curve; further: nearly all actives have a fitted effect of over 20% in size; further: potency means the concentration at half of the fitted maximal effect). Put shortly:
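Antagonist mode: compound-treated TSHR-expressing HEK293 cells were stimulated with 1.5 ng/mL TSH (final) in presence of Ro20-1724 for 30 min at RT. HTRF cAMP detection after 1 h; each compound tested at 15 concentrations, triplicate.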

For test [8], the target named is Progesterone receptor (Homo sapiens) (UniProt P06401). The test is described as follows: qHTS assay to identify small molecule agonists of the progesterone receptor (PR) signaling pathway (AID 1346784; calls by dose curve; further: on the % scale 0 is the no-effect control and ±100 the full control effect; nearly all actives have a fitted effect of over 30% in size). Put shortly:
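Using charcoal-stripped serum (2%) to limit endogenous steroids, PR-UAS-bla HEK 293T cells received compounds for 16 hr at 37C after 6 hr plating; beta-lactamase FRET fluorescence was recorded following 2 hr substrate loading at room temperature.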

Test [9] has the same target. The test is described as follows: qHTS assay to identify small molecule antagonists of the progesterone receptor (PR) signaling pathway (AID 1346795; active means well fitted inhibition curve with a large enough effect in the signal ratio in the repeat runs, not every such curve was filed as active; the % refers to the signal ratio; further: potency means the concentration at half of the fitted maximal effect). An outline of the steps:
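Inhibition of R5020-induced (1 nM final) beta-lactamase reporter signal in PR-UAS-bla HEK293T cells was scored by FRET fluorescence after overnight (16 hr) compound treatment.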

In test [10] the target is Androgen receptor (Homo sapiens) (UniProt P10275). The test is described as follows: qHTS assay to identify small molecule agonists of the androgen receptor (AR) signaling pathway in the presence of an antagonist (AID 1259381; calls by dose curve; further: potency means the concentration at half of the fitted maximal effect; nearly all actives have a fitted effect of over 15% in size). Put shortly:
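Agonist-mode confirmation run against 3.0 uM final nilutamide: compounds titrated at 15 concentrations onto MDA-kb2 MMTV-luciferase reporter cells. Luminescence measured with ONE-Glo following 16 hr incubation, 37C, 0% CO2.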

Sequence of Thyrotropin receptor (Homo sapiens) (P16473 whole entry, looked up): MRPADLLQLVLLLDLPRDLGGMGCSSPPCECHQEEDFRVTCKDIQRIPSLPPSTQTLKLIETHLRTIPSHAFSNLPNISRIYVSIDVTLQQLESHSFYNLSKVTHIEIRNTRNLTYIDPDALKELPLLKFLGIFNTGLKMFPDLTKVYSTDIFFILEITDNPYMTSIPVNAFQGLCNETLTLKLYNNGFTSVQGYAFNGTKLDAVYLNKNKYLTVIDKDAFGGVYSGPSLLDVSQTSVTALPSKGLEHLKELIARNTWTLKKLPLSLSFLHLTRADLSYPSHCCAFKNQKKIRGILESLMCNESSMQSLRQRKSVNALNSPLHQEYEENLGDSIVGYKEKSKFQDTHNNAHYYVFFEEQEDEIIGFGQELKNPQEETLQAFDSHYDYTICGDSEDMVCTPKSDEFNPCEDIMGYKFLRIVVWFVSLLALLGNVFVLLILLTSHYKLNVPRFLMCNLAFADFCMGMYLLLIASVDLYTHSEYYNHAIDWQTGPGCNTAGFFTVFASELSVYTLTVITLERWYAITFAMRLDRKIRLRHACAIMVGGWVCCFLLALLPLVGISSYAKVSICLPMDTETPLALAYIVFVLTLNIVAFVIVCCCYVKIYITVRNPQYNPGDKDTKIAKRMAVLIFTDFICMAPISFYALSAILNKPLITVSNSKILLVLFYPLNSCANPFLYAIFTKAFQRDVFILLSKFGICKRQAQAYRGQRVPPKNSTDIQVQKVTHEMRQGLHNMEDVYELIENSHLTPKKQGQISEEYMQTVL
Sequence of Progesterone receptor (Homo sapiens) (P06401 whole entry, looked up): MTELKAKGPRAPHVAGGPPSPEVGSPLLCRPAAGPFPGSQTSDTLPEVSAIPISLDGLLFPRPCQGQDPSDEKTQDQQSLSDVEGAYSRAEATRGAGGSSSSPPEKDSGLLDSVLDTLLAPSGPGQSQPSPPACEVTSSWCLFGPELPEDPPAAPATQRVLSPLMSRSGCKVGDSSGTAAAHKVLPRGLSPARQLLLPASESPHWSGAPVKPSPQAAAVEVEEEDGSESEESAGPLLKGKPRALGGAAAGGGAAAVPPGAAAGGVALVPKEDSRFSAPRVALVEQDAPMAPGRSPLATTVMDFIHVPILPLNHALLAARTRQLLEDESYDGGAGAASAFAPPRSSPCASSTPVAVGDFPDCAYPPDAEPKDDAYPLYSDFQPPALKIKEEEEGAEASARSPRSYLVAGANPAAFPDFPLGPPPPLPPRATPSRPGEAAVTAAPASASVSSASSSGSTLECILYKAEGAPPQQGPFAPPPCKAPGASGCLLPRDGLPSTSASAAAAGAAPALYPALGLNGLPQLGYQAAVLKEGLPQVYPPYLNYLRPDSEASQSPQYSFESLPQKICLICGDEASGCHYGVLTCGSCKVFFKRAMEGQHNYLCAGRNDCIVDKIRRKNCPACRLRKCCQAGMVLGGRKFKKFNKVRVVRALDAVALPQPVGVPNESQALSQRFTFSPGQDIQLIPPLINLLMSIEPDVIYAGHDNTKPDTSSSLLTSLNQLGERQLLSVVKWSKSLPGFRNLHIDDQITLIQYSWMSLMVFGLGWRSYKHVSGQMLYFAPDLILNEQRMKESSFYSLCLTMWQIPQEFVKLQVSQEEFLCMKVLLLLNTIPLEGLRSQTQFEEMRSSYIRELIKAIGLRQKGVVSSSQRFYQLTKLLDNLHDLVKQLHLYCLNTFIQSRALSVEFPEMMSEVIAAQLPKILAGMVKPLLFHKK
Sequence of Estrogen receptor (Homo sapiens) (P03372 whole entry, looked up): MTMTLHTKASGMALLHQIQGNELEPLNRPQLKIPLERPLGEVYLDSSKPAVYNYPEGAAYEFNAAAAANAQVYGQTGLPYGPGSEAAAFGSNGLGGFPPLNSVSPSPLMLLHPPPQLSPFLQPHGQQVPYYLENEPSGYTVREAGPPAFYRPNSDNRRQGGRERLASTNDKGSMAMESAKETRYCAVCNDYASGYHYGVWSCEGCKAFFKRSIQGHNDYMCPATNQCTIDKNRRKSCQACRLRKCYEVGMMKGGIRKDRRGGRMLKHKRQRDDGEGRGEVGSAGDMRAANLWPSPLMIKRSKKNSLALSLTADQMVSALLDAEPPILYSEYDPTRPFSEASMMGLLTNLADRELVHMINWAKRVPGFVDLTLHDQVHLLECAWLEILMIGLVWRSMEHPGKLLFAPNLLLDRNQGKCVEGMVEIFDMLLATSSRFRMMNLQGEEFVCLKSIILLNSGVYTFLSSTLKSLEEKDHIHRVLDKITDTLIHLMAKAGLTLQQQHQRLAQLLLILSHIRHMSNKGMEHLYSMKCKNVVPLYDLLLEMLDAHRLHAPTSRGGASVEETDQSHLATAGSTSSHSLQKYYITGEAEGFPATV
Sequence of Androgen receptor (Homo sapiens) (P10275 whole entry, looked up): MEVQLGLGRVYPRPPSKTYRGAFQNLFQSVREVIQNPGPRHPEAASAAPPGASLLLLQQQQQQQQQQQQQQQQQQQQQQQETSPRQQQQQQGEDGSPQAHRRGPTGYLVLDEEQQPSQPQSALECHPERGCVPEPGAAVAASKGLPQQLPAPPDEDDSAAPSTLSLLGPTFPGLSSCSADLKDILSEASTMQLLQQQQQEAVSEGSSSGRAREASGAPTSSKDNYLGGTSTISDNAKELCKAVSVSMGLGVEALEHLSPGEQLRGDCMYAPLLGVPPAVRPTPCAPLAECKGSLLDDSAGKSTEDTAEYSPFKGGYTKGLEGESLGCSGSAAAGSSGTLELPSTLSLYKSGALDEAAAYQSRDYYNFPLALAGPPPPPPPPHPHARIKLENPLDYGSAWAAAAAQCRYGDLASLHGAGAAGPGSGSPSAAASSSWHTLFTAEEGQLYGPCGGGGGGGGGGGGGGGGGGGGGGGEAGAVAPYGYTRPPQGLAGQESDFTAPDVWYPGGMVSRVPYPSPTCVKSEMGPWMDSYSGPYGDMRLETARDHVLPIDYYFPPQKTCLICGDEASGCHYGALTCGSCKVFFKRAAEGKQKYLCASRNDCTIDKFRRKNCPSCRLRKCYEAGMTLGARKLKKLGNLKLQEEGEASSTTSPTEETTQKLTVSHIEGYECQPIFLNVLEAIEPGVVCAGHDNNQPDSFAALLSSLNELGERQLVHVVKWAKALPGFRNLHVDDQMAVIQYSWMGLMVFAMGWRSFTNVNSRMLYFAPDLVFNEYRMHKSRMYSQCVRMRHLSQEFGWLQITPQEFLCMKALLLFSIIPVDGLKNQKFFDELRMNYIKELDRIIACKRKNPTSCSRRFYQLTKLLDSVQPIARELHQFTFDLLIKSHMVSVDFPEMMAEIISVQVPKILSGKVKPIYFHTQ

On to `CC(=O)[C@]1(O)Cc2c(O)c3c(c(O)c2[C@@H](O[C@H]2C[C@H](N)[C@H](O)[C@H](C)O2)C1)C(=O)c1ccccc1C3=O`, for which the Potency in [1] was 9.44 µM (active); in test [2], 2.66 µM (active); in test [5], 18.8 µM (active). Besides, the Potency entry in test [3] and in [4] was “inactive” each time.
On to `CC1(C)[C@H](C(=O)OCc2cccc(Oc3ccccc3)c2)[C@@H]1C=C(Cl)Cl`, for which the Potency entry in test [1], in [2], in test [3], in [4], in test [6] and in test [7] was “inactive” in each case. Moreover, the Potency result in test [5] and in [9] was “inactive” in each case. Besides, the outcome in test [8] was inactive.
Take `O=[N+]([O-])c1ccc(CO)cc1`: the Potency entry in [1], in test [2], in [3], in [4], in test [5] and in [9] was “inactive” throughout. In addition, the result in [8] was inactive.
For the molecule `NC(=O)c1ccccc1Cl`, the Potency entry in test [1], in [2], in test [3], in test [4], in [5] and in [9] was “inactive” in each case. Also, in test [8], the call was inactive.
`CC(C)(C)C1=CC(=O)C(C(C)(C)C)=CC1=O`: the Potency entry in test [1], in test [3], in test [6], in test [7], in test [5] and in [9] was “inactive” in each case. For the same molecule, the molecule was called inactive in test [8].
For `Oc1cccc2c(O)cccc12`, the Potency entry in test [1], in test [4] and in test [5] was “inactive” throughout. For the same molecule, the Potency in [2] was 61.1 µM (active); in [3], 61.1 µM (active); in test [9], 48.6 µM (active). Also, the outcome in test [8] was inactive.
`CCCCCc1ccc(O)cc1`: the Potency result in test [1], in test [4], in test [6], in [7] and in [5] was “inactive” in each case. The outcome in test [8] was inactive.
For the molecule `CCCCCCCCOC(=O)c1cc(O)c(O)c(O)c1`, the Potency was 17.2 µM (active) in test [1], 68.6 µM (active) in test [2], 54.5 µM (active) in [5] and 30.6 µM (active) in test [9]. Also, the Potency result in test [4], in test [6] and in test [7] was “inactive” throughout.
For `C=Cc1ccncc1`, the Potency entry in test [1], in test [2], in [3], in test [6], in test [7] and in test [5] was “inactive” throughout. Further, the Potency entry in [9] was “inactive”. In test [8], the molecule was called inactive.
With `COc1ccc(OC)c(N=Nc2c(O)ccc3ccccc23)c1`, the Potency in [1] is 24.3 µM (active); in test [2] it was 30.6 µM (active); in test [7], 61.1 µM (active); in test [5], 6.11 µM (active). Also, the Potency entry in test [6] and in [9] was “inactive” throughout. Moreover, the molecule was classed as inactive in test [8].
`CC(C)=CCC[C@H](C)CC=O`: the Potency entry in [1], in test [2], in test [3], in test [6], in [7] and in [5] was “inactive” each time. Moreover, in test [9], the Potency result was “inactive”. Moreover, in test [8], the molecule was called inactive.
As for `Nc1cc([N+](=O)[O-])ccc1Cl`, the Potency result in test [1], in test [2], in test [3], in test [6], in [7] and in test [5] was “inactive” throughout. Further, the outcome in test [8] was inactive.
On to `COc1cc(/C=C/C(=O)CC(=O)/C=C/c2ccc(O)c(OC)c2)ccc1O`, for which the Potency in [1] is 54.8 µM (active); in [2], 69 µM (active); in test [5] it was 61.5 µM (active). Further, the Potency result in [4] and in test [6] was “inactive” in each case.
On to `CCOC(=O)C1=NN(c2ccc(Cl)cc2Cl)C(C)(C(=O)OCC)C1` (centres undefined), for which the Potency result in test [1], in test [3], in [4], in test [6] and in [5] was “inactive” in each case. Further, the molecule was classed as inactive in test [8]. For the same molecule, the Potency in test [9] is 27.3 µM (active).
For the molecule `O=[N+]([O-])c1ccc(O)c2ncccc12`, the Potency was 11.9 µM (active) in test [1], 0.944 µM (active) in test [2], 11.9 µM (active) in [5] and 0.531 µM (active) in test [9]. The Potency entry in [6] and in test [7] was “inactive” in each case. In addition, the outcome in test [8] was inactive.
As to `Clc1nc(C(Cl)(Cl)Cl)c(Cl)c(Cl)c1Cl`, the values for the Potency in test [1] and in [2] were 21.7 µM (active) and 8.63 µM (active), respectively. The Potency result in test [4], in test [6] and in test [5] was “inactive” throughout. Also, the call in [8] was inactive.
With `C=Cc1ccc(O)c(OC)c1`, the Potency entry in test [1], in test [4], in test [6], in test [7] and in test [5] was “inactive” throughout. For the same molecule, the call in [8] was inactive.
Consider `CCCCCCCCCCCC(=O)Cl`, for which the Potency entry in test [1], in test [4], in [6], in test [7], in test [5] and in test [9] was “inactive” each time. In test [2], the Potency is 34.4 µM (active). Further, in test [8], the call was inactive.
On to `COc1c(Br)cc(Br)c(C)c1Br`, for which the Potency result in [1], in test [2], in test [3], in test [6], in test [5] and in test [9] was “inactive” throughout. For the same molecule, in [8], the molecule was classed as inactive.
`CCN(CC)c1ccc(C=O)cc1`: the Potency entry in test [1], in test [3], in test [4], in [6] and in [5] was “inactive” each time. Moreover, the Potency in test [10] was 34.4 µM (active). In test [8], the result was inactive.
Take `c1ccc2cc3c4ccccc4c4ccccc4c3cc2c1`: the Potency result in test [1], in [2], in test [3], in test [6], in [7] and in [5] was “inactive” each time. The Potency result in test [9] was “inactive”. Further, in [8], the molecule was called inactive.
For the molecule `SC1CCCCC1`, the Potency entry in [1], in test [2], in [3], in test [6], in [7] and in test [5] was “inactive” throughout. Further, the molecule was called inactive in test [8].
`CCCCCN=C(N)N/N=C/c1c[nH]c2ccc(OC)cc12`: the Potency in [1] is 13.3 µM (active); in test [2], 16.8 µM (active); in test [3], 16.8 µM (active); in test [7], 29.8 µM (active); in [5], 33.5 µM (active). In test [6], the Potency entry is “inactive”.
Take `c1ccc(-c2ccc(C(c3ccccc3)n3ccnc3)cc2)cc1` (centres undefined): the Potency entry in test [1], in [4], in test [6] and in test [5] was “inactive” throughout. Besides, the Potency in test [2] is 29.8 µM (active); in [9], 5.96 µM (active).
`S=C1NC=NC2N=CNC12` (centres undefined): the Potency entry in test [1], in [6], in test [7] and in [5] was “inactive” each time. For the same molecule, the Potency in [2] is 3.44 µM (active). Moreover, the outcome in test [8] was inactive.
Take `ClC(c1ccccc1)(c1ccccc1)c1ccccc1`: the Potency result in [1], in test [2], in test [3] and in test [5] was “inactive” each time. The result in [8] was inactive.
Consider `O=C(Nc1ccc([N+](=O)[O-])cc1)Nc1ccc([N+](=O)[O-])cc1` (tested in a mixture with another compound), for which the Potency entry in [1], in [6], in test [7] and in test [5] was “inactive” throughout. Besides, the Potency in test [2] is 0.596 µM (active). For the same molecule, the call in test [8] was inactive.
For `c1ccc(-c2ccccc2-c2ccccc2)cc1`, the Potency result in test [1], in test [4], in [6] and in test [5] was “inactive” throughout. Moreover, the Potency in test [2] is 68.6 µM (active).
Regarding `CCCCCCCCCCCCS(=O)(=O)Cl`, the activity change, negative = cytotoxicity in [1] was 2.74% [at 19 µM]; in test [5] it was -0.178% [at 19 µM]. The Potency in test [2] is 14.6 µM (active). Moreover, in test [6], the cAMP activity change was 2.12% [at 18.9 µM, active compounds read high]. Moreover, the activity change, negative = inhibition in test [7] is -1.01% [at 19 µM]; in [9], -1.09% [at 18.9 µM]. In addition, the activation in test [8] was -0.481% [at 19 µM].
